An excerpt weighted towards active compounds, which were near 2.7% of everything screened.
Nrf2 block = Nrf2 pathway inhibition | A549 ARE-Fluc reporter, luciferase luminescence, 18-24 h | hit rate 2.1% among 360,000 | AID 504444 | Potency, µM (highest dose often 46 µM), actives largely listed as inhibitors; also: nearly all actives have a fitted effect of over 60% in size
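Cells were seeded and rested 2 h, then exposed to compounds for 18-24 h. CellTiter-Fluor was read first as a viability measure. BugLite was added 15 min before the final luminescent read of ARE-luciferase activity in A549 cells.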
ERG Ets-DNA blk = blocks human ERG Ets domain binding to DNA; P11308; fluorescence polarization, His-ERG Ets domain / labelled DNA; Potency, µM (titrated, usually from 76.9 µM), most hits filed as inhibitors; hit rate 0.028% among 370,000; active = well fitted inhibition curve with a large enough effect in the polarisation, with a control signal flat; inconclusive = small, poorly fitted or top-dose-only effect, or effect the other way, or a change in a side signal; inactive = no such curve, though single readings can be large or run the other way; the % refers to the polarisation;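 also: polarization taken with two DNA probes labelled with fluorescein and Texas red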
Target sequence (P11308 whole entry, looked up, the tested form may be a part): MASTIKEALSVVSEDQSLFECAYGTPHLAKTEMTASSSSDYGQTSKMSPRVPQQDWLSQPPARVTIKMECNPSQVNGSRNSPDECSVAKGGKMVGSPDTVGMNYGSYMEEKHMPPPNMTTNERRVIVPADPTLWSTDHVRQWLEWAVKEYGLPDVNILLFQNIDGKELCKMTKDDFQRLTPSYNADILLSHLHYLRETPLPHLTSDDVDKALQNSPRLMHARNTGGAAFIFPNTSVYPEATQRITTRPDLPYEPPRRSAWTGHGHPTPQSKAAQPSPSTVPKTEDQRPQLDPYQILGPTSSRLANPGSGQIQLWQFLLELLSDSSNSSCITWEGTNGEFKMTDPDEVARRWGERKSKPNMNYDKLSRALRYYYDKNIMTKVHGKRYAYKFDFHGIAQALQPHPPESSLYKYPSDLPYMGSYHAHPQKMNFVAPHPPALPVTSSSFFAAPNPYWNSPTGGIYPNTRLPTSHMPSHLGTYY
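His-tagged ERG Ets domain (1 uM in the protein solution; 300mM KCl, 50mM Tris-HCl, 1mM EDTA, 1mM DTT, pH 7.5) received compound, then a probe mix of 5 nM fluorescein-DNA and 100nM Texas-615-DNA. Fluorescence polarization was read for both dyes.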
LDHA inh = LDHA (human) enzyme inhibition; hit rate 0.15% among 480,000; activity change, % (values are at about 110 or 230 µM); AID 1347041; purified LDHA, NADH/diaphorase-resazurin fluorescence; active compounds read low; P00338; in the data active = activity change below about -30%; inconclusive = mostly about -25% to -30%
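Human LDH5 (2 nM) was incubated with 0.06 mM NADH and 0.2 mM pyruvate for 5 min at room temperature in Tris pH 7.4. Remaining NADH was coupled through diaphorase/resazurin, and resorufin fluorescence was read at 0 and 20 min.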
Nrf2 ARE act = activates Nrf2 signaling; AREc32 ARE-luciferase reporter (MCF7-derived line), luminescence, 24 h; Potency, µM (doses to about 46.1 µM), hits mostly activators; hit rate 0.31% among 410,000; also: nearly all actives have a fitted effect of over 65% in size
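For detection, Steady-Glo was added and plates sat 30 min at RT; before that, AREc32_Fluc cells grown overnight in OPTI-MEM/5% FBS had been treated with 23 nL compound for 24 hr at 37 deg C.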
A549 tox = A549 cytotoxicity, counter-screen for Nrf2 inhibitors. A549 ARE-Fluc cells, CellTiter-Fluor viability, 18-24 h. Potency, µM (doses to about 46 µM), most hits filed as inhibitors. hit rate 0.16% among 390,000. AID 504648
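A549 ARE_Fluc cells in 5% FBS OPTI-MEM were exposed to compounds in concentration-response for 18-24 h at 37 deg C. Viability was read by CellTiter-Fluor fluorescence (Ex 405/Em 525) after 30 min, before the luciferase read.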
12-LOX inh = inhibitors of human 12S-lipoxygenase ALOX12; P18054; purified 12hLO, xylenol orange hydroperoxide absorbance; hit rate 1.1% among 580,000; Potency, µM (titrated, usually from 108 µM), actives largely listed as inhibitors; AID 1671190
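Hydroperoxide product was detected by ferrous iron/xylenol orange as the 573 to 405 nm absorbance ratio. Arachidonic acid at 40 uM (final) was turned over for 30 min at room temperature by 150 nM human 12hLO, pH 7.0 Hepes buffer, after 15 min compound preincubation.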
Hits are given with their value; – = inactive; ? = inconclusive; · = no result shown. Unless noted, calls follow the shape of the dose curve; as a rule, active = well fitted curve in the direction sought with a large enough effect; inconclusive = small, poorly fitted or top-dose-only effect, or another doubt; inactive = no such curve, though single readings can be large; an effect the other way counts as inactive or inconclusive.

SMILES | Nrf2 block | ERG Ets-DNA blk | LDHA inh | Nrf2 ARE act | A549 tox | 12-LOX inh
CC(=O)Oc1c(C)cc(Cl)cc1C(=O)Nc1ccc([N+](=O)[O-])cc1Cl | 1.6µM | – | – | – | 2.6µM | –
N#C/C(=N\Nc1cccc(F)c1)C(=O)C1CC1 | 21µM | – | – | – | ? | –
CC(C)Cn1c(N)c(C(=O)COC(=O)C2CCCCC2)c(=O)n(C)c1=O | ? | – | – | – | – | –
CC(C)CC(NC(=O)c1ccn(C)c(=O)c1)c1ccccc1 (stereo not given) | · | · | – | · | · | –
CCCCNC(=S)N/N=C/c1ccccc1F | – | – | – | – | – | ?
c1ccc(N2CCN(c3nc(-c4ccccn4)nc4ccccc34)CC2)cc1 | 16µM | – | – | – | ? | –
CCc1ccccc1NC(=O)c1ccc(Cn2nc(N3CCN(c4ccccc4)CC3)ccc2=O)o1 | ? | – | – | – | – | ?
CCOc1ccc(NC(=O)CSC2=C(C#N)C(c3ccccc3Cl)C(C(C)=O)=C(C)N2)cc1 (stereo not given) | · | · | – | · | · | 31.6µM
CCOC(=O)c1c(C)oc2nc(C)nc(NCCc3ccc(OCC)cc3)c12 | 23.1µM | – | – | – | – | –
COc1cc(/C=C(\C#N)c2nc3ccc(C)cc3[nH]2)c([N+](=O)[O-])cc1OC | ? | – | – | – | ? | –
Clc1ccccc1OCCCCN1CCNCC1 | – | – | -41 | – | – | ?
Cn1cnc([N+](=O)[O-])c1S(=O)(=O)c1ccc(Cl)cc1 | 18.4µM | – | – | – | ? | –
S=C1NC2=C(CCc3ccccc32)C(c2ccccc2Cl)N1 (stereo not given) | · | · | – | · | · | 8.91µM
COc1cc(Cl)ccc1-c1cccc(COc2cnc3c(ccn3CC(=O)O)c2)c1 | · | · | · | · | · | 63µM
O=C(O)C(c1c[nH]c2cc(Br)ccc12)N1CCN(c2nsc3ccccc23)CC1 (stereo not given) | · | · | – | · | · | ?
COC(=O)c1c(C)sc(-c2c(-c3ccc4c(c3)OCCO4)[nH]c3[nH]c(=O)[nH]c(=O)c23)c1O | – | – | – | – | – | 25µM
COCCNC(=O)Nc1ccc2c(c1)N(C)C(=O)c1ccccc1S2 | – | – | – | – | – | –
O=C(Cc1c(Cl)cccc1Cl)Nc1ccncc1 | – | – | – | – | – | –
CCOC(=O)CC1C(=O)NCCN1c1nc2ccc(C)cn2c(=O)c1/C=C1\SC(=S)N(CC(C)C)C1=O (stereo not given) | ? | – | – | – | ? | ·
Cc1cc(C)c(-c2csc(Cc3nc(-c4cc5ccccc5oc4=O)cs3)n2)cc1C | ? | – | – | – | – | –
O=C(O)c1ccc(-c2nc(-c3ccccc3)c(-c3cccs3)[nH]2)cc1 | – | – | – | – | – | –
O=C(c1nn(Cc2ccccc2)c(=O)c2ccccc12)N1CCc2ccccc2C1 | 23µM | – | – | – | ? | –
CCN1CCC(O)(/C=C/c2ccc(C(C)C)cc2)C(C(=O)/C=C/c2ccc(C(C)C)cc2)C1 (stereo not given) | – | · | – | ? | ? | 1.78µM
CCN(c1ccccc1)S(=O)(=O)c1ccc(OC)c(NC(=O)CNC)c1 | – | – | – | – | – | ?
Cc1nn(Cc2ccccc2)c2ncccc12 | – | – | – | – | – | 44.7µM
SMILES | Nrf2 block | ERG Ets-DNA blk | LDHA inh | Nrf2 ARE act | A549 tox | 12-LOX inh
Cc1cc(C)c(S(=O)(=O)N2CCCC2c2cc(C(C)C)no2)cc1C (stereo not given) | · | · | – | · | · | ?
COc1ccc(N2CCN(c3nc(C(=O)NCc4ccc(C)c(C)c4)cs3)CC2)cc1 | · | · | · | · | · | –
COc1cc(C(=O)Oc2cccc(Nc3ncnc4ccccc34)c2)cc(OC)c1OC | 14.6µM | · | – | – | – | –
O=C1c2ccccc2CN1C1CCN(Cc2cccc3ccccc23)CC1 | · | · | · | · | · | 50µM
CN(C)C(=S)c1ccc(N(C)C)cc1 | – | – | – | – | – | ?
COc1ccc(NC(=O)CSc2ncccc2C(=O)OC(C)C)cc1OC | 9.2µM | – | – | – | – | –
CCN(Cc1ccco1)C(=O)c1cc2cc(F)ccc2[nH]1 | · | · | – | · | · | ?
O=C(/C=C/c1ccc(O)cc1)c1ccc(-c2cccs2)cc1 | · | · | – | · | · | ?
CC(C)Cc1ccc(CN2C(C)C(=O)N(Cc3cn(Cc4ccco4)nn3)CCS2(=O)=O)cc1 (stereo not given) | · | · | – | – | · | 14µM
Cc1noc(C(=O)Nc2ccc(F)cc2F)c1Cl | ? | – | – | – | – | –
CC(C)(C)c1ccc(OCCC(=O)Nc2cccc(S(=O)(=O)NC3=NCCCCC3)c2)cc1 | 18.4µM | – | – | – | ? | –

Assay outcomes: PubChem BioAssay, National Center for Advancing Translational Sciences (NCATS)
